Bioassay records deposited in PubChem BioAssay by several laboratories.
HDAC3 inhib = inhibitors of human histone deacetylase 3; recombinant HDAC3, fluorogenic peptide/trypsin coupled, fluorescence; inhibition, % at 8.3 µM; actives 0.15% (n = 320,000); in the data active means inhibition above about 26%, passing the limit was not always enough; inconclusive means no clear call, values can overlap the other calls
Target sequence (O15379 whole entry, looked up): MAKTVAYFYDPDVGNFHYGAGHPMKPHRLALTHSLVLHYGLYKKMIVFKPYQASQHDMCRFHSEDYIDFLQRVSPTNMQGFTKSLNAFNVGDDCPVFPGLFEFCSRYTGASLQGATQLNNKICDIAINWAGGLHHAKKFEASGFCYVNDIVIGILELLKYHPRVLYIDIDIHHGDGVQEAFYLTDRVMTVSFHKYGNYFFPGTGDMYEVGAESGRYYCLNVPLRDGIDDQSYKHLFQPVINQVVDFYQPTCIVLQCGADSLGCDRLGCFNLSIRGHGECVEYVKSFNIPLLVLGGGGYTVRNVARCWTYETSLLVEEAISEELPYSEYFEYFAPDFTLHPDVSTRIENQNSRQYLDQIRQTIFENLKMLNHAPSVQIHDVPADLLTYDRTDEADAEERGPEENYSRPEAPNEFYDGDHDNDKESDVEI
ALR inh = inhibitors of human sulfhydryl oxidase ALR. AID 485317. actives 3.8% (n = 290,000). P55789. purified ALR, DTT oxidation, H2O2 HRP-luminol luminescence. inhibition, % (concentration not given with the values);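 active means mean replicate inhibition above about 79%, with every replicate also reaching it, limit read from the data; inconclusive means only one of the two criteria met; inactive means mean below limit and not every replicate reaching it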
NPR1 activator = GC-A (human) enzyme activation; HEK293 GC-A cells, cGMP TR-FRET, EC30 ANP; 0% at EC30 ANP, 100% saturating ANP; AID 1671463; activation, % at 10 µM; actives 0.14% (n = 370,000); in the data active means activation above about 40%
NPR2 activator = GC-B (human) receptor activation; P20594; HEK293-GC-B cells, CNP EC30, cGMP TR-FRET; 0% at EC30 CNP, 100% saturating CNP; activation, % at 10 µM; actives 0.11% (n = 370,000);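 active means activation at 10 µM reaching about 35% in either raw or pattern-adjusted values, limit read from the data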
Starred values were filed as active, the others as inactive; ? = inconclusive; nt = not tested or not shown. The entries come from a sample that favours hits as a whole.

SMILES	HDAC3 inhib	ALR inh	NPR1 activator	NPR2 activator
O=C(CSc1nc2c(c(=O)n1-c1ccc(Cl)cc1)SCC2)Nc1nccs1	14	-27	-5	-7
CCN(CC)S(=O)(=O)c1ccc(NC(=O)COC(=O)c2ccc(NC(=O)CC#N)cc2)cc1	2	99*	1	-2
CCOC(=O)C1=C(N)OC2=C(C(=O)CCC2)C1c1ccccc1OCC (centres undefined)	5	78*	-9	-4
CCN(CCCNC(=O)CCc1nc(-c2ccc(OC)cc2)no1)c1cccc(C)c1	2	87*	-9	-10
CC1(C)CC(=O)C2=C(C1)Nc1ccccc1NC2c1ccc(F)cc1 (centres undefined)	-8	99*	-6	-4
Nc1cc(=O)[nH]n1C1CCN(c2ccccc2)CC1	4	94*	8	3
Cc1nc2ccccc2n1CC(=O)c1ccc(O)c(O)c1	3	98*	1	-3
CC(C)NC(=S)NN(c1ccccc1)c1ccccc1	-7	99*	-2	-5
Cc1ccc2c(c1)c1c(n2CC(O)CNC(CO)(CO)CO)CCCC1 (centres undefined)	-6	96*	-1	2
COc1ccc(C2N=C(c3ccccc3)NO2)cc1OC (centres undefined)	2	-16	4	-6
O=C(N1CCOCC1)N1CCN(c2ccc(F)cc2)CC1	5	35	0	0
COCCN1Cc2cccc(C(=O)Nc3ccc(S(=O)(=O)N4CCOCC4)cc3)c2C1=O	1	-1	5	0
O=S(=O)(NC1CCCCC1Nc1ccccc1)c1ccccc1 (centres undefined)	-3	99*	0	-1
CC(C(=O)NCC(=O)Nc1ccc(F)c(F)c1F)N1CCN(Cc2ccc(C#N)cc2)CC1 (centres undefined)	0	-3	-4	2
CCCCCN1CCCCC(NC(=O)Cc2ccccc2)C1=O (centres undefined)	nt	nt	2	7
Nc1ccc(S(=O)(=O)c2ccccc2)nc1	6	nt	2	-2
CC(NC(=O)/C(C#N)=C/c1ccc(Cl)c([N+](=O)[O-])c1)c1ccccc1 (centres undefined)	4	4	55*	0
Cc1cccc(-c2nnc(NC(=O)c3ccco3)s2)c1	6	4	-2	-2
CN(C)c1ccc(C2C3C(=O)N(c4ccc(C(=O)O)cc4)C(=O)C3ON2c2ccccc2)cc1 (centres undefined)	?	76*	2	5
COc1ccc(/C=C(\C#N)C(=O)Nc2cccc3ncccc23)cc1OC	3	nt	10	-6
Cc1cc(C)c(NC(=O)/C=C\C(=O)O)c([N+](=O)[O-])c1	3	3	4	3
CCN(C(=O)CSc1nc2ccc(C)cc2[nH]1)C1CCS(=O)(=O)C1 (centres undefined)	0	23	4	5
CCN(CC)CCCn1c2c(c(SCC(=O)Nc3nc4ccccc4s3)nc1=O)CCC2	1	99*	9	-8
Nc1nc(-c2ccc3c(c2)OCCO3)cs1	-8	99*	14	-1
CCCCCCSc1nc(O)c(C2OC(=O)c3c2ccc(OC)c3OC)c(=O)n1-c1ccccc1 (centres undefined)	2	98*	3	0
SMILES	HDAC3 inhib	ALR inh	NPR1 activator	NPR2 activator
COc1cc(/C=C2\SC(=S)N(NC(=O)c3ccncc3)C2=O)ccc1O	nt	99*	-5	3
COC(=O)Cc1c(C)nc2nc(NCc3cccc([N+](=O)[O-])c3)[nH]n2c1=O	-2	89*	4	-2
Cc1nnsc1-c1nnc(SCC(=O)c2ccccc2)n1C1CC1	-2	84*	-2	3
COc1ccc(N/N=C(/C#N)S(=O)(=O)C(C)(C)C)cc1	0	98*	2	-7
O=C(Nc1ccc(N2CCCCC2)cc1)c1cccnc1	8	98*	-7	-14
COc1cc(/C=N/N2CCN(Cc3ccc(Cl)cc3)CC2)ccc1OC(C)=O	0	44	2	1
O=C1ON(Cc2ccccc2)C(c2ccccc2)N1c1ccccc1 (centres undefined)	nt	nt	-2	3
COCC(=O)Nc1ccc(N(C)C)cc1	nt	nt	0	-1
CCc1ccc(-c2nn(Cc3ccccc3)cc2/C=C/C(=O)O)cc1	3	80*	-2	-6
CSc1ccccc1NC(=O)NCCCl	-4	-2	3	2
O=C(NCc1ccccc1)/C(=C/c1ccco1)NC(=O)c1ccco1	-11	93*	3	-1
COc1cc(CN(C(C)=O)c2ccccc2C(=O)O)ccc1[N+](=O)[O-]	nt	nt	2	3
Cc1ccccc1CS(=O)(=O)c1ncc(Cl)c(C(=O)Nc2ccc(F)cc2)n1	2	-8	42*	10
O=S1(=O)CC2c3ccc(F)cc3CN2CN1Cc1ccc(F)cc1 (centres undefined)	nt	nt	3	2
CCn1c(SCC(=O)Nc2ccc(N3CCOCC3)cc2)nnc1-c1ccc(OC)cc1	0	-1	0	3
Cc1ccccc1S(=O)(=O)N1CCCc2nc(C)c(C)cc21	nt	nt	1	3
C#CCOC(=O)c1ccccc1C(=O)n1nnc2ccccc21	94*	97*	0	3
Cc1cc(C)nc(NS(=O)(=O)c2ccc(NC(=O)Cc3ccccc3)cc2)n1	-7	0	2	-2
COc1ccccc1NC(=O)CSc1nc2nccnc2c(=O)n1Cc1cccs1	-6	96*	-6	4
CCCc1cc(=O)[nH]c(SCc2ccccc2Cl)n1	0	99*	3	2
Cn1c(SCC(=O)Nc2ccccc2F)nc2c(c1=O)SCC2	0	88*	1	1
COc1cccc(Nc2c(F)c(OC)c(F)c(F)c2C(=O)O)c1	3	21	3	1
CCN(CC)CCn1c(NCc2cc(OC)ccc2OC)nc2ccccc21	-2	nt	-11	-13
O=C(CN1CCOCC1)N1c2ccccc2Sc2ccccc21	-2	4	-7	-4
COc1ccccc1/C=C/C=N/NC(=O)c1cc(-c2ccco2)[nH]n1	8	98*	27	7
SMILES	HDAC3 inhib	ALR inh	NPR1 activator	NPR2 activator
O=C(Nc1ccccc1N1CCCC1)c1cccc(Cl)c1Cl	7	98*	-4	6
Cc1[nH]c2ccccc2c1SCC(=O)N1CCN(c2ccccc2)CC1	7	91*	-7	-5
CC(NC(=O)CN(Cc1ccccc1)S(=O)(=O)c1ccccc1)c1cccnc1 (centres undefined)	-1	-1	-1	-3
COc1ccccc1CC(=O)Nc1ccccc1O	5	89*	0	-1
COC(=O)c1cc2c(c3c4cc(F)ccc4n(S(=O)(=O)c4ccccc4)c13)C(=O)N(Cc1ccccc1)C2	nt	nt	1	5
O=C(Nc1nnc(-c2cccnc2)o1)c1cccc([N+](=O)[O-])c1	-6	90*	nt	nt
COC(=O)[C@]12C[C@H](CC(=O)NCc3ccc(OC)c(OC)c3)C(=O)N(Cc3ccccc3)C1=C[C@H](C(C)(C)C)O[C@@H]2C	nt	nt	-10	-11
O=C(O)c1ccc(N/N=C/c2ccc(-c3ccc(Br)cc3)o2)cc1	-1	nt	4	-4
